For assay [1], the target named is T1, Protein kinase C iota type (Homo sapiens) (UniProt P41743).
T1 sequence (whole entry): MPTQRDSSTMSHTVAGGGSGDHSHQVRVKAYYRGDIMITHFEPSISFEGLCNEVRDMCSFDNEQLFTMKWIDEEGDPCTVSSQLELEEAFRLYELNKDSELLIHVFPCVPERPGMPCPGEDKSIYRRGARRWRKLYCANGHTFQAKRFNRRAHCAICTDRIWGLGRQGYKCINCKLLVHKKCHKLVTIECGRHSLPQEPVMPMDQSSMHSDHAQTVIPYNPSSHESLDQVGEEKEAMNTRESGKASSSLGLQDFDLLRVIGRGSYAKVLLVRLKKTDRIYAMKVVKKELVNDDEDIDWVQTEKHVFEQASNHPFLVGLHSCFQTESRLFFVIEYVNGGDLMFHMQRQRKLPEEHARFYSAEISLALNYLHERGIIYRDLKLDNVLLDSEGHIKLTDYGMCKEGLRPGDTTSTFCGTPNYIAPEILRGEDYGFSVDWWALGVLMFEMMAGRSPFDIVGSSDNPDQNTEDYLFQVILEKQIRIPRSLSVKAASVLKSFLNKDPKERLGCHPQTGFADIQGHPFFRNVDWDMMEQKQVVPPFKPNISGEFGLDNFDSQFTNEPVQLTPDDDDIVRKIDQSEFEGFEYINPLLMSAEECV
As to conditions: at 0.1 µM.

For assay [2], the target named is T1, Protein kinase C iota type (Homo sapiens). As to conditions: at 1 µM.
The target of assay [3] is Protein kinase C theta type (Homo sapiens) (UniProt Q04759). Conditions: at 0.1 µM.
Assay [4] shares this target. As to conditions: at 1 µM.
The target of assay [5] is Protein kinase C beta type (Homo sapiens) (UniProt P05771). As to conditions: at 0.1 µM.
For assay [6] the target is unchanged. Conditions: at 1 µM.
Assay [7] concerns the target T2, Serine/threonine-protein kinase D1 (Homo sapiens) (UniProt Q15139).
T2 sequence (whole entry): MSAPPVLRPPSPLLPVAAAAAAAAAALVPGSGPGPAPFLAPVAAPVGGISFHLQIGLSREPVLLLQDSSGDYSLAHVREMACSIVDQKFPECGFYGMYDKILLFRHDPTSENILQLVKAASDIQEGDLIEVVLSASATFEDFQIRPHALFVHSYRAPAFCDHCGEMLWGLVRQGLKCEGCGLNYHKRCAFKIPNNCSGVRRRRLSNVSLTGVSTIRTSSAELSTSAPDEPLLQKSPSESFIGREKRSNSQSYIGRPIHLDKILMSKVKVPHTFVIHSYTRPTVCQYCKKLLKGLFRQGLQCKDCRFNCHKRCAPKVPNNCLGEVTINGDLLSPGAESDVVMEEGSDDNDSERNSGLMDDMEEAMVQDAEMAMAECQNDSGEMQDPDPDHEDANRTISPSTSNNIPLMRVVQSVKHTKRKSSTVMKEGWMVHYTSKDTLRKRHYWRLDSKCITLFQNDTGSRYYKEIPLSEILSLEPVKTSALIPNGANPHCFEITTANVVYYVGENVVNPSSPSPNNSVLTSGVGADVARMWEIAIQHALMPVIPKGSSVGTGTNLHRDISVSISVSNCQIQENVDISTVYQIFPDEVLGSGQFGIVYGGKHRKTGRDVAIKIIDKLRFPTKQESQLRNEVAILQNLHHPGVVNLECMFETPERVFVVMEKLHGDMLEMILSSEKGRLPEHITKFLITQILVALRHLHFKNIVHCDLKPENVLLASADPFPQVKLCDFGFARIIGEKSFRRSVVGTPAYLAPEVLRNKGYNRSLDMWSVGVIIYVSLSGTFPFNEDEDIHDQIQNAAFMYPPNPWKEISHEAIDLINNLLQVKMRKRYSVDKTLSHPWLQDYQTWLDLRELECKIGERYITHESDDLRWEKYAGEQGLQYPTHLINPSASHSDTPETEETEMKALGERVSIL
As to conditions: at 0.1 µM.

Assay [8] concerns the target T2, Serine/threonine-protein kinase D1 (Homo sapiens). As to conditions: at 1 µM.
Assay [9] has as its target T3, Serine/threonine-protein kinase D2 (Homo sapiens) (UniProt Q9BZL6).
T3 sequence (whole entry): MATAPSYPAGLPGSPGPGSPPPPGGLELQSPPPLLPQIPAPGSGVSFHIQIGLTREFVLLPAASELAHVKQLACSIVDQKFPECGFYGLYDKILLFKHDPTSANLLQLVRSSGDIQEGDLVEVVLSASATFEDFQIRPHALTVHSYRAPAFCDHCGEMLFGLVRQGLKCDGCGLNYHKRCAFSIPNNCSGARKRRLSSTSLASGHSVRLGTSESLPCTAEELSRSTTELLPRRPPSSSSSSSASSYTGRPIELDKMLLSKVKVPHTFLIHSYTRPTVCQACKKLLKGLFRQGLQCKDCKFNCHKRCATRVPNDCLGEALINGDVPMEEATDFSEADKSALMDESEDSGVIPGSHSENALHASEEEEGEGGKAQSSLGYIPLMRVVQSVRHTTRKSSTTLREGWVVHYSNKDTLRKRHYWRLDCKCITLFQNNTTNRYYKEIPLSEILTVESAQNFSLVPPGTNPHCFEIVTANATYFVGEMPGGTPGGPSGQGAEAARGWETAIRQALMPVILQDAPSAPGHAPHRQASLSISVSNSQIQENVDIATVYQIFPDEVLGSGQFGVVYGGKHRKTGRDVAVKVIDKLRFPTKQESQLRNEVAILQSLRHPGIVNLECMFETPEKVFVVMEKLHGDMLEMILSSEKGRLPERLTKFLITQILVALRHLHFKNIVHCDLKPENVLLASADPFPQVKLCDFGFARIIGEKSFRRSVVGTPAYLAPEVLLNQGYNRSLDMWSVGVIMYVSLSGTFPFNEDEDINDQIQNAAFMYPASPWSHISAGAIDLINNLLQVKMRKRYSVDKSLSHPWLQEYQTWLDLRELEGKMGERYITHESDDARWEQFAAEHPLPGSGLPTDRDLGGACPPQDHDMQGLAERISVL
Conditions: at 0.1 µM.

Assay [10] has as its target T3, Serine/threonine-protein kinase D2 (Homo sapiens). As to conditions: at 1 µM.
Assay [11] addresses T4, Serine/threonine-protein kinase D3 (Homo sapiens) (UniProt O94806).
T4 sequence (whole entry): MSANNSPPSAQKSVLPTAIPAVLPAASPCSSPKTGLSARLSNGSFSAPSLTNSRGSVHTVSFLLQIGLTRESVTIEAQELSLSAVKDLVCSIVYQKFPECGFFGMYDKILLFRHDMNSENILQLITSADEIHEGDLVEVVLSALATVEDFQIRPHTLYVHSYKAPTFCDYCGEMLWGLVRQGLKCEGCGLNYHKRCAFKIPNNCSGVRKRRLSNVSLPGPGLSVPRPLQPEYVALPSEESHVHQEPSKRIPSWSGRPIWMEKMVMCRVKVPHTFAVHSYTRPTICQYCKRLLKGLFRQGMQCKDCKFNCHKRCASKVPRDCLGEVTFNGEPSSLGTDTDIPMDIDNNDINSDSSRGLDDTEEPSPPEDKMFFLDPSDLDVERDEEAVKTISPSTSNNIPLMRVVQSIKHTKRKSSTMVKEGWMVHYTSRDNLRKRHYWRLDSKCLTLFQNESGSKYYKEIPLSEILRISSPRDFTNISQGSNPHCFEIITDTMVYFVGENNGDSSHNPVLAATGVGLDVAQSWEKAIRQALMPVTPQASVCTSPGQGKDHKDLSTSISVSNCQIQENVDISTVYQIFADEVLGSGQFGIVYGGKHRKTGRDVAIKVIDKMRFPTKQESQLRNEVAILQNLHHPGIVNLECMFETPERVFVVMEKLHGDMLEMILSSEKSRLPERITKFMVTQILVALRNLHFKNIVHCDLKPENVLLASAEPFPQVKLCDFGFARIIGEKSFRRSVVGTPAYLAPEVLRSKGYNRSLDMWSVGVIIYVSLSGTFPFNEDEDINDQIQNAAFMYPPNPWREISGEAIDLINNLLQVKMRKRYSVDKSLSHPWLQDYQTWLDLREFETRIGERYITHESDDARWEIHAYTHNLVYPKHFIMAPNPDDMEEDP
Conditions: at 0.1 µM.

The target in assay [12] is T4, Serine/threonine-protein kinase D3 (Homo sapiens). As to conditions: at 1 µM.
In assay [13] the target is T5, cGMP-dependent protein kinase 1 (Homo sapiens) (UniProt Q13976).
T5 sequence (whole entry): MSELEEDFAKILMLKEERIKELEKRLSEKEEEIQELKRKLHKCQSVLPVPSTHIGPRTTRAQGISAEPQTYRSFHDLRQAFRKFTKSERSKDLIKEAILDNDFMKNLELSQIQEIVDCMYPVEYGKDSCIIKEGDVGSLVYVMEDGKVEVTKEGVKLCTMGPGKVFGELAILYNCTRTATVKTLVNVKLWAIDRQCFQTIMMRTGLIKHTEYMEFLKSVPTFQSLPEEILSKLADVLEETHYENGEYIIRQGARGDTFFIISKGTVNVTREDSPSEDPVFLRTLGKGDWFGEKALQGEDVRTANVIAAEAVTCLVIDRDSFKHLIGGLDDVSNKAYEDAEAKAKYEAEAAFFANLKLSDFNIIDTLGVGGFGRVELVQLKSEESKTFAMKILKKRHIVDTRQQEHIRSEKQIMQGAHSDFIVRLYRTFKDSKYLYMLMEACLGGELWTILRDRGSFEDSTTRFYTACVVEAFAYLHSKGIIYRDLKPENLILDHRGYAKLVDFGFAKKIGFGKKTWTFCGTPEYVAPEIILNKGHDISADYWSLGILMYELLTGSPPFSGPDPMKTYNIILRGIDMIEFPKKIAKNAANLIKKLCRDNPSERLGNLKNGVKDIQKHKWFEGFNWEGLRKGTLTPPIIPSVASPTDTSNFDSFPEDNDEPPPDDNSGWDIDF
Conditions: at 0.1 µM.

Assay [14] has as its target T5, cGMP-dependent protein kinase 1 (Homo sapiens). As to conditions: at 1 µM.
The target of assay [15] is T6, cGMP-dependent protein kinase 2 (Homo sapiens) (UniProt Q13237).
T6 sequence (whole entry): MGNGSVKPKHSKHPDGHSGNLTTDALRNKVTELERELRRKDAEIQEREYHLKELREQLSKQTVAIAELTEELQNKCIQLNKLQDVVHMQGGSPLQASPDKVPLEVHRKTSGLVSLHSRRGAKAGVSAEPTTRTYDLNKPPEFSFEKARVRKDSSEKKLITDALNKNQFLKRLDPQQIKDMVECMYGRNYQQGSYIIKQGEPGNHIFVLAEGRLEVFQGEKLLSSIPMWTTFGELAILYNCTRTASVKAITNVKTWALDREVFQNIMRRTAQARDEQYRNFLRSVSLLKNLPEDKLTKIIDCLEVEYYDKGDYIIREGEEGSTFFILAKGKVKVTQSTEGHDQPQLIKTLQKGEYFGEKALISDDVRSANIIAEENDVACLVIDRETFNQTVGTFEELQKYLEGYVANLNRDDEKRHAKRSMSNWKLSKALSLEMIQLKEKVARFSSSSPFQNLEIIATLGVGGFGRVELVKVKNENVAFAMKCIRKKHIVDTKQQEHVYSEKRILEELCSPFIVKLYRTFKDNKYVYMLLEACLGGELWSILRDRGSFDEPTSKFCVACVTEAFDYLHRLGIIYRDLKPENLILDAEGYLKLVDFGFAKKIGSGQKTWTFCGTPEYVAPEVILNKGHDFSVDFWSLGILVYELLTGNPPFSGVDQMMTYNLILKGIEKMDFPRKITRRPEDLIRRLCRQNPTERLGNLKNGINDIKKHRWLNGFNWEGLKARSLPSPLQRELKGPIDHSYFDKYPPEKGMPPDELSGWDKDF
As to conditions: at 0.1 µM.

Assay [16] deals with T6, cGMP-dependent protein kinase 2 (Homo sapiens). Conditions: at 1 µM.
In assay [17] the target is T7, cAMP-dependent protein kinase catalytic subunit PRKX (Homo sapiens) (UniProt P51817).
T7 sequence (whole entry): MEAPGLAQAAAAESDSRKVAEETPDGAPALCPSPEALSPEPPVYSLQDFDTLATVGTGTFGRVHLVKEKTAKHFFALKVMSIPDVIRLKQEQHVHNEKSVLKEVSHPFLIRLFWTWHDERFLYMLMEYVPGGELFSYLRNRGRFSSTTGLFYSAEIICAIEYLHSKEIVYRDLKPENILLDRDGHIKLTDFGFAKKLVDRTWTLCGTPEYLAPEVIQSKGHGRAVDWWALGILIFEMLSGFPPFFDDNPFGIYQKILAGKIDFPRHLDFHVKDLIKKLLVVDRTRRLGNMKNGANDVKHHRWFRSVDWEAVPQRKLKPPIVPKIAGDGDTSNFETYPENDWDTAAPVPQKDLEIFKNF
Conditions: at 0.1 µM.

Assay [18] concerns the target T7, cAMP-dependent protein kinase catalytic subunit PRKX (Homo sapiens). As to conditions: at 1 µM.
The target of assay [19] is Rho-associated protein kinase 1 (Homo sapiens) (UniProt Q13464). Conditions: at 0.1 µM.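 Also: values are mean percent inhibition of ROCK1.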
In assay [20] the target is Protein kinase C gamma type (Homo sapiens) (UniProt P05129). Conditions: at 1 µM.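 Also: each value is an averaged percent inhibition of the enzyme.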

Molecules are shown by their SMILES.

Sequence of Protein kinase C theta type (Homo sapiens) (Q04759 whole entry, looked up): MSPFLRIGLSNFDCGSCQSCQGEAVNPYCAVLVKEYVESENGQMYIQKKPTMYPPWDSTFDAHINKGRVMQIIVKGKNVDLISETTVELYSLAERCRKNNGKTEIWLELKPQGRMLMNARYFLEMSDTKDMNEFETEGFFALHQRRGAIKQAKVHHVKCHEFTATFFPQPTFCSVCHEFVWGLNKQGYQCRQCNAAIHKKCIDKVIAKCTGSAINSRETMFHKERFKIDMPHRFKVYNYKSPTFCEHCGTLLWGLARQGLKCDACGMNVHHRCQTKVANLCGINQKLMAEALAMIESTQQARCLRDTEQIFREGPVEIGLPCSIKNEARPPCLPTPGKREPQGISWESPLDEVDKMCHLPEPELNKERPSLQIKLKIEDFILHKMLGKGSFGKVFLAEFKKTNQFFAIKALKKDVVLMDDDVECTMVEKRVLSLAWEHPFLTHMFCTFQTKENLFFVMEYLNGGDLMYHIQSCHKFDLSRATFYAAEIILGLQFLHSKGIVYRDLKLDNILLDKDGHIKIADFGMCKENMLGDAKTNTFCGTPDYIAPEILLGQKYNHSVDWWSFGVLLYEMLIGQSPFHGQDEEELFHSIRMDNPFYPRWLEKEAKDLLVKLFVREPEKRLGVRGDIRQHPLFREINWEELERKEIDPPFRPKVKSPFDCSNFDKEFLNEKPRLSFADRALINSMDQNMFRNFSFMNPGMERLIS
Sequence of Protein kinase C beta type (Homo sapiens) (P05771 2-671 limits assumed): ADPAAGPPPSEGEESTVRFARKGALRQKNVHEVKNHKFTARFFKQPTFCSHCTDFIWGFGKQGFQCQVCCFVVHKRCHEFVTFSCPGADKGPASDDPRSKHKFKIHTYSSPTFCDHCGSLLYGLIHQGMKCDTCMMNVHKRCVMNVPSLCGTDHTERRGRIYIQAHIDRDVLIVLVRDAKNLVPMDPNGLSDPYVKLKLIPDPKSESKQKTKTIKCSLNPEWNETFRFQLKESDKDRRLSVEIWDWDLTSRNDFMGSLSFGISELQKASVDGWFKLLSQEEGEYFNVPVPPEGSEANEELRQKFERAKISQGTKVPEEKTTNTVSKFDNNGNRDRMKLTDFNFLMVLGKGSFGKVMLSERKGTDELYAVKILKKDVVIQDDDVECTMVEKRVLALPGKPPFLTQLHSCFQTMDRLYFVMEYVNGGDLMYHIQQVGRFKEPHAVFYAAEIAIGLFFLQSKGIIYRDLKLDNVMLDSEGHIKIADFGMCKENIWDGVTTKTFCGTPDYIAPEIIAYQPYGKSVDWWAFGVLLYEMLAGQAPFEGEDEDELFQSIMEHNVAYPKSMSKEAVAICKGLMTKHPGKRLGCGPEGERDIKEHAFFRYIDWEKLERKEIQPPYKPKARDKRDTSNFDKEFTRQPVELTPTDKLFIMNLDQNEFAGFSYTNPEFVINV
Sequence of Rho-associated protein kinase 1 (Homo sapiens) (Q13464 2-1354 limits assumed): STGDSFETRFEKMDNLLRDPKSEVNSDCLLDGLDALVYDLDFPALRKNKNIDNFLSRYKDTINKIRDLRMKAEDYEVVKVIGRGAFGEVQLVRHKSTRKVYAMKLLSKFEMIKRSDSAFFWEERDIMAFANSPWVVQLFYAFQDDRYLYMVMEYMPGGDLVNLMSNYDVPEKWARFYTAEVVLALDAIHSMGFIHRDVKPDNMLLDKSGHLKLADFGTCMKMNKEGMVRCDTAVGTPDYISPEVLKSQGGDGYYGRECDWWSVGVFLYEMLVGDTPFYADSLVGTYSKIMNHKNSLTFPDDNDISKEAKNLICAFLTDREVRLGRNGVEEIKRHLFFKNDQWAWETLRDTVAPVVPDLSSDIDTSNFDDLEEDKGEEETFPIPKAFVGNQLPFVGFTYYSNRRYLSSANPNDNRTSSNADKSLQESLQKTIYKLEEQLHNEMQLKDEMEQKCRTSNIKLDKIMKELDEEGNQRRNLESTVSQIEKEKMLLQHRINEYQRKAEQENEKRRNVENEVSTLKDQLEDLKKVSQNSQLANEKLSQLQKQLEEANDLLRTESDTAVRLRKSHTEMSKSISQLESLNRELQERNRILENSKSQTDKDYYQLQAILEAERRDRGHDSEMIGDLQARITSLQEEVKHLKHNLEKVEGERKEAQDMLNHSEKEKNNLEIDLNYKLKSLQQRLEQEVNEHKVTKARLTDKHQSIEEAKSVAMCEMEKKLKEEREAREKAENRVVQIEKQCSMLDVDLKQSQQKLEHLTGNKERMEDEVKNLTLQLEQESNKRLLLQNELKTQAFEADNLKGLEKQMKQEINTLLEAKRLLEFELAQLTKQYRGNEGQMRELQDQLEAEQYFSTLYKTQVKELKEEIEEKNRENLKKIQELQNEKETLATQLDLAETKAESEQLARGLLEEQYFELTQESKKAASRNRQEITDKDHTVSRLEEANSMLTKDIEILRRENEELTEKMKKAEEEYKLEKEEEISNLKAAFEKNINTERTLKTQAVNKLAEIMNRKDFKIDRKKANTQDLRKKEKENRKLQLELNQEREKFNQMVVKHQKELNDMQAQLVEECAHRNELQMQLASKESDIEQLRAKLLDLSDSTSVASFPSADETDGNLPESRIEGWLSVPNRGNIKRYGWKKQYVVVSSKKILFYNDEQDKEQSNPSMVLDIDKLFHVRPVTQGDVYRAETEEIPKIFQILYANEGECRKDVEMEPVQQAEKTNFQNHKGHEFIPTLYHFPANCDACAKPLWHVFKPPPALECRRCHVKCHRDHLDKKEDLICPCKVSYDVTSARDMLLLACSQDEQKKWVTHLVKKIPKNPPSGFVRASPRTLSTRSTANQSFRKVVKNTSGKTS

Take `COc1cc2c(cc1Nc1nc(Nc3ccsc3C(N)=O)c3cc[nH]c3n1)N(C(=O)CN(C)C)CCC2`: the inhibition was -0.4% in assay [1]; -0.5% in [2]; 4.39% in [3]; 10.2% in assay [4]; -1.27% in assay [5]; 2.49% in assay [6]. In addition, the inhibition in assay [7] stood at 3.95%; in assay [8], 19.8%; in assay [9], 12.2%; in assay [10] it was 39.7%; in assay [11] it was 9.23%; in [12], 51.1%. The inhibition in [13] was -0.55%; in assay [14], -0.01%; in assay [15], 0.12%; in assay [16] it was 1.58%; in assay [17], 2.02%; in [18], 1.29%. Further, in assay [19], the inhibition was 5.03%.
For `CCn1c(-c2nonc2N)nc2c(C#CCN)ncc(OCCCN)c21`, the inhibition stood at 4.01% in assay [20]; 2.51% in assay [1]; 16.5% in [2]; 6.73% in assay [3]; 38.6% in assay [4]; 4.07% in [5]. Further, the inhibition was 12% in [6]; -1.16% in [7]; -3.02% in assay [8]; -2.14% in assay [9]; 0.48% in [10]; -2.29% in assay [11]. Besides, the inhibition is -1.06% in [12]; 8.62% in [13]; 38% in assay [14]; 37.1% in assay [15]; 74.6% in assay [16]; 4.23% in [17]. The inhibition in assay [18] turned out to be 18.9%; in assay [19], 7.73%.

Broadly, the inhibition is the drop in the measured response relative to a control, in per cent.

(Values after ChEMBL document CHEMBL1961873, “Compounds: GSK PKIS; Assays: Nanosyn kinase panel” (2012).)
